Reference: the supplement of paper PMC10981050
“And” between values parts separate entries of the source, which are not always exact repeats. Identical values can stand only once. Counter-ions that a name gives are not always drawn.

Key:
Experiment in all cases: cell viability relative to vehicle control; higher = less cytotoxic
Settings in all cases: 10 µM
K562 = test system: K562
In short: (§1)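 Each screen used CRISPR-edited mutant and wild-type clones from four leukaemia lines. Compounds were acoustically dispensed at a single 10 µM dose, and CellTiter-Glo luminescence was read after 48 h with the supernatant first removed. Viability was analysed in Genedata Screener and given as percent of the on-plate vehicle control.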

MARIMO = test system: MARIMO
In short: as §1

MOLM14 = test system: MOLM14
In short: as §1

OCI-AML2 = test system: OCI-AML2
In short: as §1

Structure (SMILES) | cell viability (K562; SRSF2 genotype: SRSF2 P95H/wt) | cell viability (K562; SRSF2 genotype: SRSF2 wt/wt) | cell viability (MARIMO; SRSF2 genotype: SRSF2 P95H/wt) | cell viability (MARIMO; SRSF2 genotype: SRSF2 wt/wt) | cell viability (MOLM14; SRSF2 genotype: SRSF2 P95H/wt) | cell viability (MOLM14; SRSF2 genotype: SRSF2 wt/wt) | cell viability (OCI-AML2; SRSF2 genotype: P95H/wt) | cell viability (OCI-AML2; SRSF2 genotype: wt/wt)
O=C(NNc1nc2cc(F)ccc2n2cccc12)c1cnccn1 | 24.8% and 29.5% | 12.5% | 12.6% | 15.3% | 4.38% | 1.25% | 12.4% | 10.5%
O=C(NO)c1cnc(NC2(c3ccccc3)CC2)nc1 | 8.09% and 28.4% | 35.4% | 3.94% | 3.14% | 4.83% | 1.94% | 0.88% | 2.07%
CC(=O)N1CCC(Nc2cc(C(=O)NC[C@H](O)CN3CCc4ccccc4C3)ncn2)CC1 | 91.8% and 96.6% | 90.9% | 88.8% | 103% | 87.6% | 94.5% | 78.3% | 85.2%
CC(C)OC(=O)C(C(=O)OC(C)C)=C1SC=CS1 [Malotilate] | 92.5% and 94.4% | 93.6% | 76.5% | 83.6% | 89.5% | 99.4% | 85% | 88.8%
OCC(CO)N[C@H]1C[C@](O)(CO)[C@@H](O)[C@H](O)[C@H]1O [Voglibose] | 96.2% and 91.4% | 96.6% | 98.1% | 104% | 99.7% | 97.5% | 92.3% | 109%
CN1CCN(C(=O)c2cc3cc(Cl)ccc3[nH]2)CC1 | 99% and 97.5% | 98.6% | 100% | 98.7% | 92.6% | 99.3% | 109% | 96.6%
OCc1cc(C(O)CNCCCCCCOCCCCc2ccccc2)ccc1O (stereo not given) [Salmeterol] | 77.8% and 87.8% | 88.4% | 67.7% | 68.6% | 62.8% | 74.9% | 55.2% | 60.2%
Cc1c(Cl)cccc1Nc1ccccc1C(=O)O [Tolfenamic acid] | 103% and 101% | 101% | 107% | 102% | 99.8% | 102% | 106% | 106%
CC1(C)C2CCC1(C)C(O)C2 (single isomer, unassigned; (+)) [(+)-Borneol] | 96.5% and 99.3% | 105% | 100% | 106% | 101% | 103% | 101% | 98%
COc1ccc([C@@H]2CC(=O)c3c(O)cc(O)cc3O2)cc1O [Hesperetin] | 105% and 99.8% | 100% | 93.3% | 112% | 107% | 108% | 86.7% | 94.8%
Cc1cc(C(O)=C2C(=O)C(=O)N(CCCN3CCOCC3)C2c2ccncc2)ccc1OCc1ccccc1 (stereo not given) | 96.1% and 98.6% | 102% | 93.9% | 92.6% | 107% | 96.5% | 103% | 94.2%
C#C[C@]1(O)CC[C@H]2[C@@H]3CCc4cc(O)ccc4[C@H]3CC[C@@]21C [Ethinyl Estradiol] | 71.9% and 69.8% | 65% | 70.1% | 70% | 82.4% | 98.8% | 79.3% | 79.7%
O=C(O)CCC(=O)Nc1ccc(Br)cn1 [Bikinin] | 100% and 97.8% | 106% | 104% | 104% | 102% | 106% | 102% | 99.7%
CC1(C)S[C@@H]2[C@H](NC(=O)[C@H](NC(=O)N3CCN(S(C)(=O)=O)C3=O)c3ccccc3)C(=O)N2[C@H]1C(=O)O [Mezlocillin Sodium] | 100% and 98.1% | 102% | 101% | 112% | 100% | 101% | 97.4% | 112%
COc1ccccc1OCCN [Carvedilol EP IMpurity E] | 112% and 110% | 113% | 98% | 102% | 103% | 107% | 119% | 117%
N[C@@H](CSC(c1ccccc1)(c1ccccc1)c1ccccc1)C(=O)O | 43.2% and 34.9% | 34.4% | 7.81% | 4.29% | 8.53% | 2.73% | 7.71% | 11.8%
Cc1ccn[nH]1 [3-Methylpyrazole] | 112% and 104% | 103% | 107% | 110% | 99.3% | 105% | 95.4% | 106%
Cc1oc2nc3c(c(NC(=O)CN4CCCC4=O)c2c1C)CCCC3 [Coluracetam] | 95.4% and 96.3% | 105% | 93.7% | 104% | 103% | 103% | 94.9% | 99.4%

Structure (SMILES) | cell viability (K562; SRSF2 genotype: SRSF2 P95H/wt) | cell viability (K562; SRSF2 genotype: SRSF2 wt/wt) | cell viability (MARIMO; SRSF2 genotype: SRSF2 P95H/wt) | cell viability (MARIMO; SRSF2 genotype: SRSF2 wt/wt) | cell viability (MOLM14; SRSF2 genotype: SRSF2 P95H/wt) | cell viability (MOLM14; SRSF2 genotype: SRSF2 wt/wt) | cell viability (OCI-AML2; SRSF2 genotype: P95H/wt) | cell viability (OCI-AML2; SRSF2 genotype: wt/wt)
COc1cc2c(Oc3ccc4[nH]c(C)cc4c3F)ccnc2cc1OCC1(N)CC1 [Anlotinib (AL3818) dihydrochloride] | 19.7% and 32.9% | 24.9% | 5.61% | 5.93% | 9.28% | 3.53% | 17.5% | 17.3%
CCOC(=O)c1cc(O)c(O)c(O)c1 [Ethyl gallate] | 98.4% and 88.5% | 87.8% | 72.1% | 88.3% | 78.5% | 87.2% | 80.6% | 86.8%
C[N+]1(C)[C@@H]2C[C@@H](OC(=O)C(O)(c3cccs3)c3cccs3)C[C@H]1[C@@H]1O[C@@H]12 [Tiotropium Bromide hydrate] | 106% and 108% | 98.9% | 102% | 107% | 105% | 104% | 98.9% | 104%
CN1CCC(NC(=O)c2cc(-c3c(O)cc(O)cc3Oc3ccc([N+](=O)[O-])cc3)on2)CC1 | 17.4% and 26.5% | 23.6% | 29.8% | 23.9% | 1.68% | 1.87% | 17.5% | 19.7%
CC1CCC2(C(=O)O)CCC3(C)C(=CCC4C5(C)CCC(OC6OCC(O)C(O)C6O)C(C)(C)C5CCC43C)C2C1(C)O (stereo not given) [Ziyuglycoside II] | 100% and 99.1% | 101% | 97.4% | 99% | 103% | 99% | 99.6% | 95.6%
Nc1cc[nH]c(=O)n1 [Cytosine] | 102% and 93.8% | 99.5% | 102% | 110% | 107% | 104% | 102% | 107%
Cc1ccc(-n2[nH]c(C)c(N=Nc3cccc(-c4cccc(C(=O)O)c4)c3O)c2=O)cc1C [Eltrombopag] | 77.1% and 80.1% | 74.4% | 62.2% | 71.6% | 77% | 74.6% | 68.8% | 70.1%
C[C@]1(O)C[C@@H](O)[C@@H]2C=CO[C@@H](O[C@@H]3O[C@H](CO)[C@@H](O)[C@H](O)[C@H]3O)[C@@H]21 [Leonuride] | 105% and 99.7% | 106% | 101% | 94.9% | 102% | 101% | 102% | 102%
O=Cc1ccc(O[C@@H]2O[C@H](CO)[C@@H](O)[C@@H](O)[C@H]2O)cc1 [Helicide] | 99% and 102% | 103% | 96% | 99.9% | 97.8% | 104% | 99.8% | 96.5%
CCOC(=O)CCC(=O)O[C@H]1[C@H](O[C@@H]2[C@@H](C)[C@H](O[C@H]3C[C@@](C)(OC)[C@@H](O)[C@H](C)O3)[C@@H](C)C(=O)O[C@H](CC)[C@@](C)(O)[C@H](O)[C@@H](C)C(=O)[C@H](C)C[C@@]2(C)O)O[C@H](C)C[C@@H]1N(C)C [Erythromycin Ethylsuccinate] | 95.1% and 103% | 108% | 102% | 101% | 106% | 102% | 117% | 98.3%
c1ccc(-c2[nH]ncc2-c2ccnc3ccccc23)nc1 | 105% and 109% | 105% | 107% | 106% | 109% | 104% | 112% | 105%
C[C@@H](O)[C@H]1C(=O)N2C(C(=O)O)=C([C@H]3CCCO3)S[C@H]12 [Faropenem Sodium] | 89.8% and 77.8% | 82% | 88.3% | 94.3% | 88.3% | 90.3% | 87.1% | 97.4%
C=CC(=O)Nc1cccc(Oc2nc(Nc3ccc(N4CCN(C)CC4)cc3)ncc2Cl)c1 | 19.3% and 33.1% | 34.2% | 29.4% | 18.8% | -0.04% | -0.03% | 0.39% | 5.07%
CN1CCN(c2ccc(Nc3cc(-c4cccc(-n5ccc6cc(C7CC7)cc(F)c6c5=O)c4CO)cn(C)c3=O)nc2)CC1 | 15.9% and 12.5% | 29.8% | 18.2% | 0.49% | 0.81% | 1.57% | 2.87% | 4.49%
Cc1nc(C(=O)NCC(=O)O)c(O)c2ccc(Oc3ccccc3)cc12 [Roxadustat (FG-4592)] | 89.4% and 79.4% | 85.7% | 79.1% | 82.7% | 88.5% | 84.3% | 83.9% | 87.5%
CC(=NNC(=S)N1CCC1)c1ccccn1 | 20.3% and 23% | 23.7% | 7.26% | 11.4% | 1.22% | 0.64% | 11% | 9.98%
COc1ccccc1Oc1c(NS(=O)(=O)c2ccc(C(C)(C)C)cc2)nc(-c2ncccn2)nc1OCCO [Bosentan Hydrate] | 99.5% and 99.8% | 98.6% | 97.3% | 104% | 97.1% | 105% | 112% | 95.2%
